The values that follow come from PubChem BioAssay (NCI).

The structures appear in SMILES notation. Compounds without any hit were thinned out: in the full panel of roughly 83,000, 20% have a hit.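 Results are percent growth after 48 hours of single-concentration exposure. 100 means growth as in untreated cells, lower positive values show inhibition; negative values down to -100 show cell death.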 Values without a mark were called inactive. Activity calls are given as the source filed them. How the source made its calls: active means growth percent below 10; inactive means the rest.

Test in all cases: NCI-60 one-dose screen, 48 h (100 = growth as untreated, 0 = no growth, -100 = all killed)
Common to all, as to details: 10 µM unless noted

Assay [1] concerns NCI-H23 lung.
In assay [2] the test system is NCI-H226 lung.
Assay [3] deals with NCI-H322M lung.
For assay [4], the system named is HOP-62 NSCLC.
The test system of assay [5] is NCI-H460 lung.
Assay [6] deals with HOP-92 NSCLC.
For assay [7], the system named is NCI-H522 lung.
Assay [8] concerns A549/ATCC NSCLC.
Assay [9] relates to 786-0 renal.
Assay [10] deals with COLO 205 colon.
Assay [11] deals with DU-145 prostate.
In assay [12] the test system is K-562 leukemia.
The test system of assay [13] is MALME-3M melanoma.
The subject of assay [14] is MDA-MB-231 breast.
Assay [15] concerns SF-268 CNS.
Assay [16] deals with SF-295 CNS.
For assay [17], the system named is SF-539 CNS.
Assay [18] relates to UACC-257 melanoma.
Assay [19] has as its system M14 melanoma.
For assay [20], the system named is RXF 393 renal.

With `NC(CC(=O)O)C(=O)OCc1ccccc1` (stereo not given), the growth was 104% in assay [1]; 95.1% in [2]; 84.2% in [3]; 86.7% in assay [4]; 103% in assay [5]; 86.3% in assay [6]. The growth in assay [7] was 84.3%; in assay [8], 105%; in [9] it was 98.6%; in assay [10], 106%; in [11], 109%; in assay [12], 106%. The growth is 81.1% in assay [13]; 105% in [14]; 100% in [15]; 93.3% in assay [16]; 93.4% in [17]; 89.2% in assay [18]. Also, in assay [19], the growth was 104%.

Turning to `C(=N\Nc1nnn(Cc2ccccc2)n1)/c1ccccc1`, the growth is 53.1% in assay [1]; 85% in assay [2]; 86% in assay [3]; 67.3% in assay [4]; 17.4% in assay [5]; 87.2% in [6]. Further, the growth was 29.2% in assay [7]; 33.6% in [8]; 63.6% in [9]; 36.9% in [10]; 40% in assay [11]; 29.3% in assay [12]. For the same compound, the growth in [13] is 24.7%; in assay [14], 98.2%; in assay [15], 46.2%; in assay [16], 31.2%; in [17], 41%; in assay [18], 43.9%. In assay [19], the growth is 42%.

In the case of `Cc1cccc(NC(=O)c2sc3nc4c(cc3c2N)C(=O)CCC4)c1`, the growth in assay [1] was 53.1%; in assay [2], 56.6%; in [3], 37.2%; in assay [4] it was 42.9%; in assay [5] it was 6.09% (active); in assay [6], 64.5%. In addition, the growth is 11.7% in [7]; 31.4% in assay [8]; 31.3% in assay [9]; 3% (active) in [10]; 9.01% (active) in assay [11]; 18.8% in assay [12]. Further, the growth in assay [14] is 36.6%; in assay [20] it was 22.7%; in assay [15] it was 64.8%; in [16], 20.6%; in [17] it was -27.7% (active); in [18], 76.3%. Besides, the growth in assay [19] is 21.8%.

Consider `CC[C@H](Nc1cc(C)nc(N)n1)c1nc2cccc(NCc3ccc(C(=O)NO)cc3)c2c(=O)n1-c1ccccc1`, for which the growth was -6.84% (active) in assay [1]; 64.7% in assay [2]; 47.7% in [3]; 34.5% in assay [4]; 30.1% in [5]; -3.07% (active) in [6]. For the same compound, the growth in assay [7] was -63.7% (active); in [8] it was 60.1%; in [9], 44.1%; in [10] it was -51.8% (active); in [11], 36.4%; in assay [13], 37.6%. Further, the growth in assay [14] was 0.273% (active); in assay [20], -6% (active); in [15] it was 27.6%; in [16] it was 64.2%; in assay [17], -20.6% (active); in [18], 12.3%. Besides, the growth in [19] is 16.3%.

For the compound `Cc1ccc2c(NCCCN(C)C)c3c(C)nn(C)c3nc2c1`, the growth in assay [1] is 51.6%; in [2], 41.7%; in assay [3] it was 34.5%; in assay [4] it was 41.1%; in [5] it was 8.82% (active); in assay [6], 30%. Further, the growth in assay [7] was 28.3%; in assay [8], 13.7%; in [9] it was 37.1%; in [10], 13.4%; in assay [12] it was 9.48% (active); in [13], 52.7%. Further, the growth in assay [14] is 47.6%; in assay [15], 33.2%; in assay [16], 30.2%; in assay [17] it was 36.5%; in assay [18], 31.8%; in assay [19], 42.5%.

In the case of `C=CCSc1nnc(-c2ccc(C(C)(C)C)cc2)n1-c1cccc(C(F)(F)F)c1`, the growth in assay [1] is 35.4%; in assay [2] it was 44.7%; in assay [3], 77.7%; in assay [4] it was 67.3%; in assay [5] it was 29.3%; in assay [6], 28.9%. The growth was 37.3% in [7]; 21.2% in assay [8]; 30.4% in [9]; 41.1% in assay [10]; 54.3% in assay [11]; 20.3% in [12]. In addition, the growth is 66.1% in [13]; 18.1% in assay [20]; 29.3% in assay [16]; 69.5% in [17]; 48.5% in [18]; 45.3% in [19].

`CCOC(=O)C(=Cc1ccccc1F)C(=O)OCC`: the growth was 99.2% in assay [1]; 96.1% in [2]; 94% in assay [3]; 137% in assay [4]; 105% in [5]; 103% in assay [6]. The growth is 65.2% in [7]; 90.3% in assay [8]; 104% in assay [9]; 115% in assay [10]; 71.1% in assay [11]; 94.2% in assay [13]. The growth in assay [14] is 93.3%; in assay [20], 102%; in [15], 89.9%; in [16], 111%; in assay [17] it was 98%; in assay [18] it was 83.2%. In assay [19], the growth is 85.8%.

With `Nc1ccc(Nc2nccc(-c3ccc4ccccc4c3)n2)cc1`, the growth was 41.2% in [1]; 64% in assay [2]; 64.5% in assay [3]; 44.2% in assay [4]; 17.8% in [5]; 65.1% in assay [6]. Further, the growth was 27.6% in assay [7]; 25.5% in assay [8]; 58.7% in assay [9]; 49.4% in [10]; 67.4% in assay [11]; 59.5% in assay [13]. For the same compound, the growth in assay [14] was 46.8%; in assay [20], 50.3%; in assay [15] it was 49.9%; in assay [16], 64.8%; in assay [17], 55.4%; in assay [18] it was 58.6%. Moreover, in [19], the growth was 26.8%.
